Where “and” joins values, the source holds several entries; their conditions need not be identical. Equal entries are not always repeated. The panel holds about 83,000 compounds, 20% with a hit somewhere; the sample as a whole holds those more often.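 In brief: 96-well plates, 48 h treatment, single concentration, percent growth endpoint.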 Unmarked numbers belong to inactive results. Calls of active or inactive are those of the source. Rule for the calls: active = growth percent below 10; inactive = the rest.

The test system of this assay is MDA-MB-468 breast. The experiment in a line: NCI-60 one-dose screen, 48 h (100 = growth as untreated, 0 = no growth, -100 = all killed). Conditions: 10 µM unless noted.
As for `CCOCCNC1=C(Cl)C(=O)c2ccccc2C1=O`, the growth is 94.7%.

As to `Fc1ccc(CNCCNc2ncnc3c2cnn3-c2ccccc2)cc1`, the growth is 81.4%.

In the case of `Nc1nc(CSc2n[nH]c(N)n2)nc(Nc2ccccc2)n1`, the growth was 108%.

Take `O=C(O)c1ccccc1Cc1ccc(F)c2ccccc12`: the growth is 110% and 102%.

Regarding `COc1cc(OC)c(S(N)(=O)=O)cc1C(=O)/C=C/c1ccccc1`, the growth is -43.4% (active).

For `COC(=O)[C@]12CC[C@@H](C)[C@H](C)[C@@H]1C1=CC[C@@H]3[C@@]4(C)CC(=O)[C@H](O)[C@@]5(C)COC(=C45)C[C@@]3(C)[C@]1(C)CC2`, the growth was -83.9% (active).

On to `CCO/C=N/C1=C(C#N)C(c2ccc(Cl)cc2)c2c(c3ccccc3n(C)c2=O)O1` (stereo not given), for which the growth was 54%.

In the case of `COc1ccc(CCn2cncc2-c2c[nH]c3ccccc23)cc1`, the growth is 94.5%.

Take `O=C(/C=C/c1cc2ccccc2[nH]c1=O)c1ccc(O)cc1`: the growth was 0.877% (active).

As to `CCCCCc1ccc(S(=O)(=O)N(C(C)=O)c2cccc(-c3csc(N(CCN4CCN(C)CC4)C(C)=O)n3)c2)cc1`, the growth is -10.9% (active).

In the case of `Cc1nc(N)sc1C(=O)NCCO`, the growth is 96.8%.

Consider `CCCCCCNc1cc(C)nc2ccc(OC)cc12`, for which the growth is -10.9% (active).

As to `CC1=C2[C@@H](CC1)[C@]1(C)O[C@@](C3CCCCC3)(C[C@H]1OC(=O)CO)[C@H]2OC(=O)/C=C/c1ccccc1`, the growth is 87.6%.

As for `CCCCN(CCCC)C(=N)c1ccnc2ccccc12`, the growth was 117%.

Regarding `CCN(CC)c1ccc2c(cc1=O)[C@@H](NC(C)=O)CCc1cc(OC)c(OC)c(OC)c1-2`, the growth was 36.9%.

In the case of `COc1ccc([C@H]2[C@H](O)C(=O)N2c2cc(OC)c(OC)c(OC)c2)cc1F`, the growth was 26.4%.

On to `COc1ccc(C(=O)NC(=O)Nc2ccc3c(c2)NC(=O)/C3=C\c2[nH]c(C)c(C(=O)O)c2C)cc1`, for which the growth was 76.2%.

Consider `O=C(NC1CCCCC1)c1ccc(Nc2ncnc3c2cnn3-c2ccccc2)cc1`, for which the growth was 76.1%.

In the case of `C[C@H](Oc1cc(-c2cnn(C3CCNCC3)c2)cnc1N)c1c(Cl)ccc(F)c1Cl`, the growth is 34.9%.

In the case of `CN1/C(=C/C=C/c2n(Cc3ccc4ccccc4c3)c(Cl)c(Cl)[n+]2Cc2ccc3ccccc3c2)Oc2ccccc21`, the growth was -56.7% (active).

Take `C#Cc1cc(C(=O)Nc2ccc(CNCCN3CCOCC3)c(C(F)(F)F)c2)ccc1C`: the growth is 82.8%.

As to `COc1cc2c3c(n(CCCNCC4CC4)c(=O)c2cc1OC)-c1cc2c(cc1C3=O)OCO2`, the growth was 41.4%.

Consider `O=C(Nc1cc(Cl)ccc1O)c1ccc(Nc2ccnc(C(F)(F)F)c2)cc1`, for which the growth was 58.7%.

Consider `Fc1ccc(N/N=C/c2ccc(-n3cccn3)cc2)cc1`, for which the growth is 121%.

Regarding `Nc1nc2ccccc2c2c(=O)c3ccc(Cl)cc3sc12`, the growth was 3.53% (active).

As for `CCOC(=O)CC(=O)OC`, the growth was 102%.

With `CCc1cccc(CC)c1NC(=O)c1sc2nc3c(cc2c1N)CCCC3`, the growth was 79.3%.

Regarding `CC1CCCC(=O)O1` (stereo not given), the growth was 97.4% and 97.3%.

In the case of `COc1ccc(C2c3cccn3-c3ccccc3N2C(C)=O)cc1` (stereo not given), the growth is 93.9%.

In the case of `O=C1CCC(C(=O)N/N=C/c2cc(F)ccc2F)N1` (stereo not given), the growth is 111%.

As to `CC(=O)Nc1ccc(C(=O)/C=C/c2ccc(N(C)C)cc2)cc1`, the growth was 95.6%.

On to `COc1cc(/C=C\c2cc(OC)c(OC)c(OC)c2)cc(NC(=O)/C=C/c2cc(OC)c(OC)c(OC)c2)c1OC`, for which the growth was 36%.

In the case of `COc1cc(C2C3=C(COC3=O)N(CCO)c3cc4c(cc32)OCCO4)cc(OC)c1OC` (stereo not given), the growth is -64.5% (active).

Turning to `c1ccc(Sc2ccccc2)cc1`, the growth is 102%.

With `NS(=O)(=O)c1ccc(C(=O)N/N=C(\CS(=O)(=O)c2ccccc2)c2cc3cc(Br)ccc3o2)cc1`, the growth is 78.9%.

With `Nc1c(C(=O)Nc2ccccn2)sc2nc3c(cc12)C(O)CCC3` (stereo not given), the growth was 15%.

Turning to `COc1ccc(-c2nc(SCCC(C)C)nc(N/N=C(/C)c3ccc(C)cc3)c2C#N)cc1`, the growth is 105%.

Turning to `COc1cc(C(=O)/C=C/c2c(-c3cccs3)nc3ccccn23)cc(OC)c1OC`, the growth is -30.4% (active).

`c1cc2nc(-c3cn[nH]c3)c3c(c2cc1-c1cn[nH]c1)C1CCC3C1` (stereo not given): the growth is 78.9%.

Regarding `CCOC(=O)CN1CCC(C(=O)OCC)CC1`, the growth is 114%.

The values are drawn from PubChem BioAssay (NCI).
